Bioassay records (PubChem BioAssay)
Rows were chosen to be rich in hits. Some 10% of all compounds tested hit in one or more screens of this group.
Pf growth 96h – P. falciparum growth inhibition at 96 hours; P. falciparum luciferase reporter growth, 96 h; Potency, µM (series often up to 28.7 µM), for inactives: at the top dose activity change, negative = inhibition, actives largely listed as inhibitors; 320,000 tested, 6.9% active; AID 504834; active = well fitted inhibition curve with a large enough effect; inconclusive = small, poorly fitted or top-dose-only effect, or another doubt; inactive = no such curve, though single readings can be large or run the other way; also: % is scaled to controls: 0 for no effect and ±100 for the full control effect
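Two parasite generations (96 h, 37 C, 5% CO2) of compound exposure in infected erythrocytes (0.05% parasitemia, 2% hematocrit). Luciferase-reporter P. falciparum; decreased luminescence indicates inhibited growth, aimed at apicoplast-acting delayed death.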
SARS PLP yeast – SARS-CoV PLP inhibition in yeast; AID 485353; S. cerevisiae expressing SARS-CoV PLpro, growth rescue; Potency, µM (doses to about 32.9 µM), without a hit: at the highest dose activity, positive = growth rescue, usual class: activators; 330,000 tested, 0.19% active; also: 0% is about no effect; nearly all actives have a fitted effect of over 55% in size
NS1 inh – inhibitors of influenza NS1 protein function | Potency, µM (highest dose often 46.1 µM), without a hit: at the highest dose activity, positive = more growth | AID 2326 | 270,000 tested, 0.4% active; also: actives are rising curves; nearly all actives have a fitted effect of over 50% in size
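OD600 was taken as the measure of yeast growth restored by compound in an NS1-expressing S. cerevisiae strain. Cells had been washed out of glucose medium and diluted 1:100 into galactose -URA medium, pH 6.0.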
Pf growth 48h – inhibits P. falciparum growth in the first generation, 48 h; P. falciparum luciferase growth in erythrocytes, 48 h; Potency, µM (series often up to 28.7 µM), inactives show at the top dose activity change, negative = inhibition, most hits filed as inhibitors; 310,000 tested, 5.9% active; active = well fitted inhibition curve with a large enough effect; inconclusive = small, poorly fitted or top-dose-only effect, or another doubt; inactive = no such curve, though single readings can be large or run the other way; also: % is scaled to controls: 0 for no effect and ±100 for the full control effect
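Erythrocytes infected with P. falciparum carrying an integrated firefly luciferase reporter (2% hematocrit, 0.1% parasitemia final) were exposed to compounds in RPMI 1640 with 0.5% Albumax at 37 C, 5% CO2. Growth inhibition was scored as reduced luminescence.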
* hit, by the source's call; [ ] = remark or other dose. Unless noted, calls follow the shape of the full dose curve. Potency is read from the fitted curve at half-maximal effect.

What do the screens show for `O=S(=O)(c1ccccc1)N1CCN(c2cc(-c3ccccc3)nc3ncnn23)CC1`?
Pf growth 96h: inconclusive; SARS PLP yeast: 2%; NS1 inh: -19%; Pf growth 48h: inconclusive

How did NNc1nnc2c3cc(F)ccc3n(Cc3ccccc3)c2n1 do in these assays?
Pf growth 96h: 3.3µM*; SARS PLP yeast: -1%; NS1 inh: -1%; Pf growth 48h: 1.5µM*

What do the screens show for `O=C(N1CCCCC1)N1CCC(c2nc3ccccc3[nH]2)CC1`?
Pf growth 96h: 3%; SARS PLP yeast: 2%; NS1 inh: 0%; Pf growth 48h: -1%

How did CC1CCCCC12NC(=O)N(CC(=O)N1CCN(C(=O)c3cccs3)CC1)C2=O (configuration not stated) do in these assays?
Pf growth 96h: 3%; SARS PLP yeast: -1%; Pf growth 48h: -26%

How did CC(Sc1nncn1C)C(=O)Nc1ccc(N2CCCCC2)cc1 (configuration not stated) do in these assays?
Pf growth 96h: 40%; SARS PLP yeast: -3%; Pf growth 48h: 44%

How did O=C(Nc1ccc(-c2nc3ccccc3o2)cc1)c1ccc(N2C(=O)C3C4C=CC(C4)C3C2=O)cc1 (configuration not stated) do in these assays?
Pf growth 96h: 1.9µM*; SARS PLP yeast: -4%; NS1 inh: 10%

What do the screens show for `Cc1nnc(SCC(=O)N2c3ccccc3C(C)(c3ccccc3)CC2(C)C)s1` (configuration not stated)?
Pf growth 96h: 12µM*; SARS PLP yeast: -48%; NS1 inh: -15%; Pf growth 48h: 10µM*

What do the screens show for `O=C(O)c1ccccc1C(=O)c1ccc2c(c1)N(Cc1ccc(Cl)c(Cl)c1)C(=O)CO2`?
Pf growth 96h: 0%; SARS PLP yeast: 0%; NS1 inh: -10%; Pf growth 48h: -119%

Results for O=C(Nc1cccc(O)c1)c1cccc(S(=O)(=O)Nc2cccc(O)c2)c1 ?
Pf growth 96h: 1.9µM*; SARS PLP yeast: 8%; NS1 inh: 12%; Pf growth 48h: 1%

What do the screens show for `O=C(/C=C/c1ccco1)NCC1(c2ccccc2)CCCC1`?
Pf growth 96h: 146%; SARS PLP yeast: -16%; NS1 inh: -12%; Pf growth 48h: inconclusive

What do the screens show for `CN(CCOc1ccc(Cl)cc1)C(=O)c1cc(-c2ccco2)nc2ccccc12`?
Pf growth 96h: inconclusive; SARS PLP yeast: 4%; Pf growth 48h: inconclusive

What do the screens show for `CCOc1ccccc1N1CCN(C2=C(NS(=O)(=O)c3cccs3)C(=O)c3ccccc3C2=O)CC1`?
SARS PLP yeast: 0%; NS1 inh: inconclusive; Pf growth 48h: 10µM*

Results for O=C(CCNC(=O)c1ccc(Br)cc1)Nc1ccc(S(=O)(=O)N2CCOCC2)cc1 ?
SARS PLP yeast: -2%

What do the screens show for `COC(=O)c1c(NC(=O)CN2CCC3(O)CCCCC3C2c2ccc(OC)cc2OC)sc(C)c1C` (configuration not stated)?
Pf growth 96h: -18%; SARS PLP yeast: -34%; NS1 inh: 12%; Pf growth 48h: 12µM*

Results for Cn1nc(C(F)(F)F)c2cc(C(=O)Nc3ccc(F)c(Cl)c3)sc21 ?
Pf growth 96h: 2.1µM*; SARS PLP yeast: -1%; NS1 inh: -7%; Pf growth 48h: 3.3µM*

How did CN1C(=O)NC(NC(=O)c2cccs2)(C(F)(F)F)C1=O (configuration not stated) do in these assays?
Pf growth 96h: 306%; SARS PLP yeast: 0%; NS1 inh: -7%; Pf growth 48h: 14%

Results for CCC(C)c1ccccc1NC(=O)c1cc(C)no1 (configuration not stated) ?
Pf growth 96h: 15%; SARS PLP yeast: 0%; NS1 inh: -4%; Pf growth 48h: 26%

Results for CCn1c(/C=C2/C(=O)N(C)c3ccccc32)nc2ccccc2c1=O ?
Pf growth 96h: -17%; SARS PLP yeast: 0%; NS1 inh: -36%; Pf growth 48h: inconclusive

Results for Cc1nn(-c2ccc(C(=O)N3CCN(S(=O)(=O)c4ccccc4C(F)(F)F)CC3)cc2)c(C)c1Cl ?
Pf growth 96h: inconclusive; SARS PLP yeast: 3%; Pf growth 48h: 13µM*

Results for CN(C(=O)c1ccc(OC2CCN(CCc3ccccc3)CC2)cc1)C1CCOCC1 ?
Pf growth 96h: 9.3µM*; SARS PLP yeast: 1%; NS1 inh: 3%; Pf growth 48h: -2%

What do the screens show for `CCn1cc(C(=O)N2CCCc3ccccc32)c2cc(OC)c(OC)cc2c1=O`?
SARS PLP yeast: 6%; NS1 inh: -14%; Pf growth 48h: 15µM*

What do the screens show for `CCn1nnc(NC(=O)c2ccc([N+](=O)[O-])o2)n1`?
Pf growth 96h: inactive; SARS PLP yeast: -1%; Pf growth 48h: 20%[5.75 µM]

What do the screens show for `Cn1c(CNC(=O)CCNC(=O)c2cccc(F)c2)cc(=O)n(C)c1=O`?
Pf growth 96h: -8%; SARS PLP yeast: 1%; NS1 inh: -9%; Pf growth 48h: -2%
